# Data taken from PubChem BioAssay (Tox21).
# Values without a mark were called inactive. Records with an inconclusive call do not appear. A call without a number means that no potency is given here. Calls of active or inactive are those of the source. Calls follow the shape of the dose curve; as a rule, active = well fitted curve in the direction sought with a large enough effect in the repeat runs; inconclusive = weak or mixed curves; inactive = no such curve, though single readings can be large; an effect the other way counts as inactive or inconclusive.
# Key:
# [1] = qHTS RealTime-Glo MT Cell Viability Assay in HEK293 cells - 40 hour (AID 1224874); conditions: RealTime-Glo luminescence; max response: active compounds read low; also: nearly all actives have a fitted effect of over 50% in size; also: potency is read from the fitted curve at half-maximal effect
# Procedure, shortened: (§1)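 600 HEK293 cells per well, dispensed already mixed with RealTime-Glo MT reagents. Compound dosing came 5 h later. The same wells were read for luminescence at 0, 8, 16, 24, 32 and 40 h of exposure at 37 C.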
# [2] = A CellTox Green Cytotoxicity Assay to monitor cytotoxicity in HEK293 cells - 24 hour (AID 1224875); also: nearly all actives have a fitted effect of over 45% in size; also: potency is read from the fitted curve at half-maximal effect
# Procedure, shortened: (§2)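 Dead-cell fluorescence measured kinetically: asymmetric cyanine dye, HEK293, 600 cells/well, 5 h settle, 23 nL cpd/DMSO, 37 C, reads 0–40 h every 8 h.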
# [3] = qHTS RealTime-Glo MT Cell Viability Assay in HepG2 cells - 32 hour (AID 1224877); also: nearly all actives have a fitted effect of over 55% in size
# Procedure, shortened: (§3)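 HepG2 cells (600/well) were dispensed with RealTime-Glo reagents, incubated 5 h at 37 °C, then treated with compounds in DMSO for up to 40 h. Nonlytic NanoLuc luminescence reflecting viable cells was read at each stated time point.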
# [4] = A CellTox Green Cytotoxicity Assay to monitor cytotoxicity in HepG2 cells - 24 hour (AID 1224878); also: nearly all actives have a fitted effect of over 45% in size
# Procedure, shortened: (§4)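 First, HepG2 cells (600/well) mixed with reagent were plated; second, after 5 h at 37 C they received compounds via pintool; third, fluorescence was measured at 0 h through 40 h at 8 h intervals.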
# [5] = A CellTox Green Cytotoxicity Assay to monitor cytotoxicity in HepG2 cells - 40 hour (AID 1224879); also: nearly all actives have a fitted effect of over 40% in size; also: potency is read from the fitted curve at half-maximal effect
# Procedure, shortened: as §4
# [6] = qHTS RealTime-Glo MT Cell Viability Assay in HEK293 cells - 0 hour (AID 1224880); also: top concentration of the series differs between compounds; nearly all actives have a fitted effect of over 45% in size
# Procedure, shortened: as §1
# [7] = A CellTox Green Cytotoxicity Assay to monitor cytotoxicity in HEK293 cells - 32 hour (AID 1224881); also: nearly all actives have a fitted effect of over 40% in size; also: potency is read from the fitted curve at half-maximal effect
# Procedure, shortened: as §2
# [8] = A CellTox Green Cytotoxicity Assay to monitor cytotoxicity in HepG2 cells - 0 hour (AID 1224882); also: nearly all actives have a fitted effect of over 35% in size
# Procedure, shortened: as §4
# [9] = A CellTox Green Cytotoxicity Assay to monitor cytotoxicity in HepG2 cells - 32 hour (AID 1224883); also: nearly all actives have a fitted effect of over 50% in size
# Procedure, shortened: as §4
# [10] = qHTS RealTime-Glo MT Cell Viability Assay in HepG2 cells - 16 hour (AID 1224885); also: nearly all actives have a fitted effect of over 50% in size
# Procedure, shortened: as §3
# [11] = qHTS RealTime-Glo MT Cell Viability Assay in HEK293 cells - 24 hour (AID 1224886); also: nearly all actives have a fitted effect of over 50% in size; also: potency is read from the fitted curve at half-maximal effect
# Procedure, shortened: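 HEK293 cells seeded with NanoLuc/prosubstrate reagent, rested 5 h at 37 C, then dosed and kept at 37 C up to 40 h. Nonlytic real-time luminescence from viable cells read at 0, 8, 16, 24, 32 and 40 h.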
# [12] = qHTS RealTime-Glo MT Cell Viability Assay in HEK293 cells - 8 hour (AID 1224887); also: nearly all actives have a fitted effect of over 50% in size; also: potency is read from the fitted curve at half-maximal effect
# Procedure, shortened: as §1
# [13] = A CellTox Green Cytotoxicity Assay to monitor cytotoxicity in HEK293 cells - 16 hour (AID 1224888); also: nearly all actives have a fitted effect of over 35% in size
# Procedure, shortened: as §2
# [14] = qHTS RealTime-Glo MT Cell Viability Assay in HepG2 cells - 0 hour (AID 1224889); also: nearly all actives have a fitted effect of over 50% in size
# Procedure, shortened: as §3
# [15] = A CellTox Green Cytotoxicity Assay to monitor cytotoxicity in HepG2 cells - 8 hour (AID 1224890); also: nearly all actives have a fitted effect of over 45% in size
# Procedure, shortened: as §4
# [16] = qHTS assay to identify small molecule antagonists of the androgen receptor (AR) signaling pathway using the MDA cell line in the presence of 0.5 nM R1881 - cell viability counter screen (AID 1259242); also: nearly all actives have a fitted effect of over 45% in size
# Procedure, shortened: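 qHTS format. MDA-kb2 (MMTV-luc, AR/GR responsive) + cpd + 0.5 nM R1881 final, 16 hr 37C/0% CO2 → CellTiter-Fluor 30 min → fluorescence intensity.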
# [17] = A CellTox Green Cytotoxicity Assay to monitor cytotoxicity in HepG2 cells - 16 hour (AID 1224876); also: nearly all actives have a fitted effect of over 45% in size
# Procedure, shortened: as §4
# [18] = A CellTox Green Cytotoxicity Assay to monitor cytotoxicity in HEK293 cells - 8 hour (AID 1224884); also: nearly all actives have a fitted effect of over 35% in size
# Procedure, shortened: as §2
# [19] = qHTS assay to identify small molecule antagonists of the estrogen receptor alpha (ER-alpha) signaling pathway using the BG1 cell line in the presence of 0.1 nM 17-beta-estradiol - cell viability counter screen (AID 1259241); also: nearly all actives have a fitted effect of over 40% in size
# Procedure, shortened: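 Measures cytotoxicity alongside the ER-alpha antagonist readout: VM7Luc4E2 cells, charcoal-stripped serum, 0.1 nM 17beta-estradiol final, 22 hr compound incubation at 37C, CellTiter-Fluor fluorescence.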
# [20] = molecular target: Androgen receptor (Homo sapiens) (UniProt P10275); experiment: qHTS assay to identify small molecule antagonists of the androgen receptor (AR) signaling pathway using the MDA cell line in the presence of 0.5 nM R1881 (AID 1259243); also: nearly all actives have a fitted effect of over 50% in size; also: potency is read from the fitted curve at half-maximal effect
# Procedure, shortened: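 Antagonist mode quantitative HTS in MDA-kb2 MMTV-luciferase cells, agonist R1881 at 0.5 nM final, 16 hr exposure at 37C and 0% CO2, luminescent detection.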
# Sequence of Androgen receptor (Homo sapiens) (P10275 whole entry, looked up): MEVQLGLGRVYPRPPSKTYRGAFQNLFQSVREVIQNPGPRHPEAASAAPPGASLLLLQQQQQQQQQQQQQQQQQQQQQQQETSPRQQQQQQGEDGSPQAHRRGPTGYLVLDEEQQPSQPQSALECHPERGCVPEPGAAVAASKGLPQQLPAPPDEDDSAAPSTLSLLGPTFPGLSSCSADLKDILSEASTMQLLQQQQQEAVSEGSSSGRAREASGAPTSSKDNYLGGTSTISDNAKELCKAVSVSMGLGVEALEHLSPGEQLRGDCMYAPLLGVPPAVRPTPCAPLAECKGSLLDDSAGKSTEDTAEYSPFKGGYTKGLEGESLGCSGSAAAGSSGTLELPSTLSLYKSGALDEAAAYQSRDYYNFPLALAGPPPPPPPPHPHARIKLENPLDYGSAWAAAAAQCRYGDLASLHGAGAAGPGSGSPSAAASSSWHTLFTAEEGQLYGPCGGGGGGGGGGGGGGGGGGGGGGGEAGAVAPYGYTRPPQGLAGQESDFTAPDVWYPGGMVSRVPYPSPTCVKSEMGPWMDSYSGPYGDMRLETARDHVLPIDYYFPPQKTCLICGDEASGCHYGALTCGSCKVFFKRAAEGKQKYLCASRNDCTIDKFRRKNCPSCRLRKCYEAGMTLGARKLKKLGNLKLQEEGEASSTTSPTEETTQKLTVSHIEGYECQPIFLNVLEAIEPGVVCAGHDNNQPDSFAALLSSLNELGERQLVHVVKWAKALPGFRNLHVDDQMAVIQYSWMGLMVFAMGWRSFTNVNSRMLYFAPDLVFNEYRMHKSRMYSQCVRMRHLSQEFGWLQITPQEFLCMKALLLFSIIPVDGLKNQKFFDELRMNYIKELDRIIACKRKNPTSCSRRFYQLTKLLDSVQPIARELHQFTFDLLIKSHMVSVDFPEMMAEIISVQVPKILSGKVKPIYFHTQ
compound,measurement,setting,value
Cn1c(NCCN(CCO)CCCc2ccc([N+](=O)[O-])cc2)cc(=O)n(C)c1=O,max response,[1],-12.1%
same,Potency,[2],inactive
same,Potency,[3],inactive
same,Potency,[4],inactive
same,Potency,[5],inactive
same,Potency,[6],inactive
same,Potency,[7],inactive
same,Potency,[8],inactive
same,Potency,[9],inactive
same,Potency,[10],inactive
same,Potency,[11],inactive
same,Potency,[12],inactive
same,Potency,[13],inactive
same,Potency,[14],inactive
same,Potency,[15],inactive
same,Potency,[16],inactive
Cc1cccc(Oc2ccccc2)c1,Potency,[1],47.8 µM (active)
same,Potency,[2],inactive
same,Potency,[17],inactive
same,Potency,[3],inactive
same,Potency,[5],47.8 µM (active)
same,Potency,[6],inactive
same,Potency,[7],inactive
same,Potency,[8],inactive
same,Potency,[18],inactive
same,Potency,[10],inactive
same,Potency,[11],47.8 µM (active)
same,Potency,[12],inactive
same,Potency,[13],inactive
same,Potency,[14],inactive
same,Potency,[15],inactive
same,Potency,[19],inactive
same,Potency,[16],inactive
CCN(CC)CCOC(=O)C1(c2ccccc2)CCCC1,max response,[1],-9.49%
same,Potency,[2],inactive
same,Potency,[17],inactive
same,Potency,[3],inactive
same,Potency,[4],inactive
same,Potency,[6],inactive
same,Potency,[7],inactive
same,Potency,[8],inactive
same,Potency,[9],inactive
same,Potency,[18],inactive
same,Potency,[10],inactive
same,Potency,[11],inactive
same,Potency,[12],inactive
same,Potency,[13],inactive
same,Potency,[14],inactive
same,Potency,[15],inactive
same,Potency,[19],inactive
same,Potency,[16],inactive
same,Potency,[20],inactive
CN(C)CC/C=C1\c2ccccc2COc2ccccc21,max response,[1],3.53%
same,Potency,[2],inactive
same,Potency,[17],inactive
same,Potency,[3],inactive
same,Potency,[4],inactive
same,Potency,[6],inactive
same,Potency,[7],inactive
same,Potency,[8],inactive
same,Potency,[18],inactive
same,Potency,[10],inactive
same,Potency,[11],inactive
same,Potency,[12],inactive
same,Potency,[13],inactive
same,Potency,[14],inactive
same,Potency,[15],inactive
same,Potency,[19],inactive
same,Potency,[16],inactive
C=CCCCCCC,max response,[1],9.99%
same,Potency,[2],inactive
same,Potency,[17],inactive
same,Potency,[3],inactive
same,Potency,[4],inactive
same,Potency,[5],inactive
same,Potency,[6],inactive
same,Potency,[7],inactive
same,Potency,[8],inactive
same,Potency,[9],inactive
same,Potency,[10],inactive
same,Potency,[11],inactive
same,Potency,[12],inactive
same,Potency,[13],inactive
same,Potency,[14],inactive
same,Potency,[15],inactive
same,Potency,[16],inactive
CCN(CC)CCOc1ccc2c(c1)C(=O)c1cc(OCCN(CC)CC)ccc1-2,Potency,[1],15.1 µM (active)
same,Potency,[2],inactive
same,Potency,[17],inactive
same,Potency,[5],26.8 µM (active)
same,Potency,[6],inactive
same,Potency,[8],inactive
same,Potency,[18],inactive
same,Potency,[10],inactive
same,Potency,[11],10.7 µM (active)
same,Potency,[12],inactive
same,Potency,[13],inactive
same,Potency,[14],inactive
same,Potency,[15],inactive
COC(=O)CSc1cc(N=c2sc(=O)n3n2CCCC3)c(F)cc1Cl,max response,[1],3.98%
same,Potency,[17],inactive
same,Potency,[3],inactive
same,Potency,[4],inactive
same,Potency,[5],inactive
same,Potency,[6],inactive
same,Potency,[7],inactive
same,Potency,[8],inactive
same,Potency,[9],inactive
same,Potency,[18],inactive
same,Potency,[10],inactive
same,Potency,[11],inactive
same,Potency,[12],inactive
same,Potency,[14],inactive
same,Potency,[15],inactive
same,Potency,[19],inactive
same,Potency,[16],inactive
same,Potency,[20],inactive
CN1CCC[C@@H]1c1cccnc1,max response,[1],7.25%
same,Potency,[2],inactive
same,Potency,[3],inactive
same,Potency,[4],inactive
same,Potency,[5],inactive
same,Potency,[6],inactive
same,Potency,[7],inactive
same,Potency,[8],inactive
same,Potency,[9],inactive
same,Potency,[18],inactive
same,Potency,[10],inactive
same,Potency,[11],inactive
same,Potency,[12],inactive
same,Potency,[13],inactive
same,Potency,[14],inactive
same,Potency,[19],inactive
same,Potency,[16],inactive
O=S1(=O)N=C(O)c2ccccc21,max response,[1],2.61%
same,Potency,[2],inactive
same,Potency,[17],inactive
same,Potency,[3],inactive
same,Potency,[4],inactive
same,Potency,[6],inactive
same,Potency,[7],inactive
same,Potency,[8],inactive
same,Potency,[18],inactive
same,Potency,[10],inactive
same,Potency,[11],inactive
same,Potency,[12],inactive
same,Potency,[13],inactive
same,Potency,[14],inactive
same,Potency,[15],inactive
same,Potency,[19],inactive
same,Potency,[16],inactive
O=S1(=O)c2cccc3cccc(c23)N1CCCN1CCN(c2ccc(F)cc2)CC1,max response,[1],-11.7%
same,Potency,[2],inactive
same,Potency,[3],inactive
same,Potency,[6],inactive
same,Potency,[7],inactive
same,Potency,[9],inactive
same,Potency,[18],inactive
same,Potency,[10],inactive
same,Potency,[11],inactive
same,Potency,[12],inactive
same,Potency,[13],inactive
same,Potency,[14],inactive
same,Potency,[19],inactive
same,Potency,[16],inactive
CCCCCOC(=O)c1ccc(O)cc1,Potency,[1],44.2 µM (active)
same,Potency,[2],49.6 µM (active)
same,Potency,[3],inactive
same,Potency,[6],inactive
same,Potency,[7],49.6 µM (active)
same,Potency,[8],inactive
same,Potency,[10],inactive
same,Potency,[11],44.2 µM (active)
same,Potency,[12],44.2 µM (active)
same,Potency,[14],inactive
same,Potency,[15],inactive
same,Potency,[19],inactive
same,Potency,[16],inactive
c1ccc(OCc2ccc(CCCN3CCOCC3)cc2)cc1,Potency,[1],21.3 µM (active)
same,Potency,[2],inactive
same,Potency,[3],inactive
same,Potency,[5],21.3 µM (active)
same,Potency,[6],inactive
same,Potency,[7],inactive
same,Potency,[18],inactive
same,Potency,[10],inactive
same,Potency,[13],inactive
same,Potency,[14],inactive
same,Potency,[16],inactive
same,Potency,[20],29.8 µM (active)
CN(C)CCCNCCCN,max response,[1],24.4%
same,Potency,[2],inactive
same,Potency,[3],inactive
same,Potency,[6],inactive
same,Potency,[7],inactive
same,Potency,[8],inactive
same,Potency,[18],inactive
same,Potency,[10],inactive
same,Potency,[11],inactive
same,Potency,[12],inactive
same,Potency,[13],inactive
same,Potency,[14],inactive
same,Potency,[15],inactive
same,Potency,[19],inactive
same,Potency,[16],inactive
O=C1CCCCCO1,max response,[1],10.5%
same,Potency,[2],inactive
same,Potency,[17],inactive
same,Potency,[3],inactive
same,Potency,[4],inactive
same,Potency,[5],inactive
same,Potency,[6],inactive
same,Potency,[7],inactive
same,Potency,[8],inactive
same,Potency,[9],inactive
same,Potency,[10],inactive
same,Potency,[11],inactive
same,Potency,[12],inactive
same,Potency,[13],inactive
same,Potency,[14],inactive
same,Potency,[15],inactive
same,Potency,[16],inactive
Cc1ccc(C(N)=O)cc1N,max response,[1],10%
same,Potency,[2],inactive
same,Potency,[17],inactive
same,Potency,[3],inactive
same,Potency,[4],inactive
same,Potency,[5],inactive
same,Potency,[7],inactive
same,Potency,[8],inactive
same,Potency,[9],inactive
same,Potency,[18],inactive
same,Potency,[10],inactive
same,Potency,[11],inactive
same,Potency,[12],inactive
same,Potency,[13],inactive
same,Potency,[14],inactive
same,Potency,[15],inactive
same,Potency,[16],inactive
CNCC[C@@H](Oc1ccccc1C)c1ccccc1,max response,[1],-5.29%
same,Potency,[2],inactive
same,Potency,[3],inactive
same,Potency,[4],inactive
same,Potency,[5],inactive
same,Potency,[7],inactive
same,Potency,[9],inactive
same,Potency,[18],inactive
same,Potency,[10],inactive
same,Potency,[11],inactive
same,Potency,[12],inactive
same,Potency,[13],inactive
same,Potency,[15],inactive
same,Potency,[19],inactive
same,Potency,[16],inactive
